Compound activity as filed in PubChem.
Sampled rows, rich in hits. Any-hit rate of the full collection: about 2.8%.
B2AR arrestin ag: agonists recruiting beta-arrestin to human beta2-adrenergic receptor | Potency, µM (doses to about 46.1 µM), usual class: activators | 44,000 tested, under 10 active | HTLA Tango cells, beta-arrestin recruitment, luciferase luminescence, 18 h
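Luminescence read-out: arrestin recruitment to recombinant beta2-AR releases tTA, inducing luciferase. Cells exposed 18 hr at 37 degrees C to up to 46 microM compound; %Activity from corrected signal, concentration-response curves classified by r2, magnitude and efficacy.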
FH mod: Identification of activators of human fumarate hydratase by quantitative high-throughput screening; FH coupled MDH/diaphorase resazurin fluorescence, 15 min; Potency, µM (top dose mostly 79.9 µM), hits mostly inhibitors; 0.22% of 54,000 active; further: the screen sought activators but most active calls are inhibition curves; nearly all actives have a fitted effect of over 45% in size
Target sequence (P07954 whole entry, looked up): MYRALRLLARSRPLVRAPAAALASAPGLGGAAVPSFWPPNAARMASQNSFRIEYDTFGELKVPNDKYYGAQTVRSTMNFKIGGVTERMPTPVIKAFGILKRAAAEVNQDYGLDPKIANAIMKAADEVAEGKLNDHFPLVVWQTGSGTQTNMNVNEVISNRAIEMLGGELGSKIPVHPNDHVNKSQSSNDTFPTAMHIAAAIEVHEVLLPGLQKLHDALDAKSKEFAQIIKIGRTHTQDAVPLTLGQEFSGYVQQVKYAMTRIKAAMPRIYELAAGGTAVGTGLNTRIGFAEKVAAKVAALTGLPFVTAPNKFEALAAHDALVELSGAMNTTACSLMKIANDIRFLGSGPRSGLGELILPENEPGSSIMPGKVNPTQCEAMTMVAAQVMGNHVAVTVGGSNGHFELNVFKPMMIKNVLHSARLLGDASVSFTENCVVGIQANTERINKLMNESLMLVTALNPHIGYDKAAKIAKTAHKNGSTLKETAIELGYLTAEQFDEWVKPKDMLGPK
GALC G270D act: enhancers of human galactocerebrosidase G270D mutant activity in cells | 145M-Twi-hGALC-G270D cells (Twitcher mouse brain line with human GALC G270D), HMU-beta-Gal fluorescence, 48 h | AID 1159614 | Potency, µM (doses to about 57.5 µM), hits mostly activators | 0.1% of 45,000 active; further: nearly all actives have a fitted effect of over 65% in size
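Live 145M-Twi cells (Twitcher mouse brain-derived, GALC-null) stably expressing human GALC-G270D, with a wild-type GALC line, were compound-treated. Residual GALC activity was then read as fluorescence from 0.1 mM final HMU-β-gal at pH 5.2; higher signal means activation.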
GPR32 ag: GPR32 (DRV1) agonism, beta-arrestin recruitment. CHO-K1 GPR32 beta-arrestin PathHunter luminescence, 90 min; zero percent set by DMSO-only wells. O75388. 2.5% of 48,000 active. activation, % at 76.9 µM;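 active means activation of at least 60% and not above a set upper limit, about 1 call in 100 departs from these limits; inconclusive means activation of 40% to 60%, or above that upper limit; inactive means activation under 40%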
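PathHunter enzyme-fragment complementation, CHO-K1 GPR32 stable line; 2,500 cells/well, overnight attach; cpd 90 min 37 °C 5% CO2; detection reagent 1 h RT; chemiluminescence. DMSO = EC0.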
Large screens that a line does not name were inactive; ! = not confirmed by another sample. Unless noted, the call rests on the fitted dose curve; in most records, active means well fitted curve in the direction sought with a large enough effect; inconclusive means small, poorly fitted or top-dose-only effect, or another doubt; inactive means no such curve, though single readings can be large; an effect the other way counts as inactive or inconclusive.

O=C(Cn1nc(N2CCN(c3ccccc3)CC2)ccc1=O)NCc1cccc(Cl)c1	GPR32 ag 121
CCCN1C(=O)c2[nH]nc(-c3ccc(F)cc3)c2C1c1ccccn1 (stereo not drawn)	FH mod inconclusive
Cc1ccc(NC(=O)C2CCN(S(=O)(=O)c3cccc4nsnc34)CC2)cc1F	GPR32 ag 93
C#CCN(Cc1cc2c(=O)[nH]c(C)nc2cc1Br)c1ccc(C(=O)NCc2cccnc2)cc1	none (no result: B2AR arrestin ag, GALC G270D act, GPR32 ag)
Cc1cccc(NC(=O)CCNS(=O)(=O)c2ccc3c(c2)CCN3C(=O)C2CC2)c1	none
O=C(Cn1ncc2c1-c1ccccc1OC2)N1CCN(c2ccccc2F)CC1	GPR32 ag 92
CSc1ccc(CNC(=O)Cn2nc(N3CCN(c4ccccc4)CC3)ccc2=O)cc1	GPR32 ag 95
CNS(=O)(=O)c1ccc2c(c1)/C(=C/c1[nH]c3c(c1CCCN1CCN(C)CC1)CCCC3)C(=O)N2	none (no result: B2AR arrestin ag, GALC G270D act, GPR32 ag)
Cc1c(-c2ccc(Cl)cc2)c(=O)oc2c(CN3CCCC3)c(O)ccc12	GALC G270D act 40µM
COc1ccc(Nc2nc3ccccc3nc2NS(=O)(=O)c2ccc(C)cc2)c(OC)c1	none
COc1ccc(C(=O)NCC(c2cccs2)S(=O)(=O)c2cccs2)cc1 (stereo not drawn)	GPR32 ag 83
O=C(NCC1(c2ccccc2)CCCC1)C(=O)Nc1cccc(C(F)(F)F)c1	none
O=C(O)COc1ccccc1C1Nc2ccccc2-c2nnc(SCc3ccc(Cl)cc3)nc2O1 (stereo not drawn)	GPR32 ag 108
CC1=CC(=O)CC(C)(CO[C@@H]2O[C@H](CO)[C@@H](O)[C@H](O)[C@H]2O)C1(O)/C=C/C(C)=C/C(=O)O (stereo partly drawn)	none (no result: B2AR arrestin ag, GALC G270D act, GPR32 ag)
OCC1=CC[C@@H]2C=CO[C@@H](O[C@@H]3O[C@H](CO)[C@@H](O)[C@H](O)[C@H]3O)[C@H]12	none (no result: B2AR arrestin ag, GALC G270D act, GPR32 ag)
COC(=O)c1c(SC)nc2ccccc2c1OCc1cccc(C)c1	none
Cc1cc(-c2ccc(/C=C3\SC(=Nc4ccc(Cl)c(C(=O)O)c4)NC3=O)o2)c([N+](=O)[O-])cc1C	FH mod 25.1µM (no result: B2AR arrestin ag, GALC G270D act, GPR32 ag)
O=C(COc1ccccc1[N+](=O)[O-])Nc1cccc(-c2nc3ccccc3s2)c1	B2AR arrestin ag inconclusive, GPR32 ag 83.7
Cc1cccc(C)c1Nc1c(-c2ccccc2Cl)nc2cnccn12	GALC G270D act 22µM
COc1ccccc1NC(=O)c1cc2ccc3cccnc3c2[nH]1	GPR32 ag 92.6
CCN1C(=O)c2cccc3c(S(=O)(=O)Nc4ccc(O)c(C(=O)O)c4)ccc1c23	FH mod 31.6µM
CCOc1ccc(-c2cc(CCCC(=O)NCCc3ccc(OC)c(OC)c3)no2)cc1	none
Cn1c(=O)n(C)c2cc(N3CCOCC3)c(NS(=O)(=O)c3cccc(C#N)c3)cc21	FH mod 16µM
Cc1cccc(Oc2ccc3c(c2)Oc2ccccc2NC3=O)c1	GPR32 ag 95
Cc1cc(N2CCN(C)CC2)nc2ccc(NC(=O)Nc3ccccc3)cc12	GPR32 ag inconclusive
Cc1ccc2c(c1)c(=O)c1ccccc1n2CCCC(=O)Nc1ccc(C)c(C)c1	GALC G270D act 40µM
CC(C)(C)CC(=O)OCC(=O)[C@@]1(O)CC[C@H]2[C@@H]3CCC4=CC(=O)C=C[C@]4(C)[C@H]3[C@@H](O)C[C@@]21C	GPR32 ag 119 (no result: B2AR arrestin ag)
O=C1c2[nH]nc(-c3ccc(F)cc3)c2C(c2ccccc2F)N1c1ccccc1 (stereo not drawn)	GPR32 ag 108
O=C(Nc1nonc1-c1ccc(Br)cc1)c1ccco1	GPR32 ag 71
CCc1ccc(NC(=O)COC(=O)CCCC2=NS(=O)(=O)c3ccccc3N2)cc1	GPR32 ag 64
Cc1ccc(CN2COc3ccc4c(C)cc(=O)oc4c3C2)cc1	GALC G270D act 25µM
COc1ccc(-n2ccnc(NCc3ccc(C)cc3)c2=O)cc1OC	GPR32 ag 64.8
CN1CCC(c2c(O)cc(O)c3c(=O)cc(-c4ccccc4Cl)oc23)C(O)C1 (stereo not drawn)	none (no result: B2AR arrestin ag, GALC G270D act, GPR32 ag)
CC(=O)OC[C@H]1O[C@H](O[C@]2(CO)O[C@H](CO)[C@@H](OC(=O)/C=C/c3ccccc3)[C@@H]2O)[C@H](O)[C@@H](O)[C@@H]1O	none (no result: B2AR arrestin ag, GALC G270D act, GPR32 ag)
Cc1cc(=O)oc2c3c(ccc12)OCN(Cc1ccccc1Cl)C3	GALC G270D act inconclusive
CCN1CCN(c2ncnc3c2cnn3-c2ccc(C)c(Cl)c2)CC1	none
Cc1c(-c2ccc(Cl)cc2)c(=O)oc2c(CN3CCOCC3)c(O)ccc12	none
COc1ccc(-c2nnc(SCC(=O)Nc3ccc(C)c(C)c3)s2)cc1	GPR32 ag 115
Cc1cc(NC(=O)C2CCN(S(=O)(=O)c3ccc(Br)s3)CC2)ccc1Br	GPR32 ag 76
Cc1ccc(NC(=O)Nc2ccc3nc(N4CCN(C)CC4)cc(C)c3c2)cc1C	GPR32 ag inconclusive
C=C1C(=O)O[C@H]2C3=C(C)CCC[C@]3(C)C(=O)C[C@@H]12	none (no result: B2AR arrestin ag, GALC G270D act, GPR32 ag)
COc1ccc(CCNC(=O)C(=O)NCC(c2cccs2)S(=O)(=O)c2ccc(F)cc2)cc1 (stereo not drawn)	GPR32 ag 85
O=C(c1ccc(CSc2nc3ccncc3n2Cc2ccc(F)cc2)cc1)N1CCCCCC1	GPR32 ag 61.4
O=C(CSc1ncc(CO)n1Cc1ccccc1)Nc1ccc(C(F)(F)F)cc1	GPR32 ag 117.6
C=C1C(OC2OCC(O)C(O)C2O)CC2C(C)(C)C(O)CCC2(C)C1CC/C(C)=C\CO (stereo not drawn)	none (no result: B2AR arrestin ag, GALC G270D act, GPR32 ag)
O=C(COc1ccccc1[N+](=O)[O-])Nc1ccc(-c2nc3ccccc3s2)cc1	GALC G270D act inconclusive
Cc1ccc(-n2ncc3c(N4CCN(CCO)CC4)ncnc32)cc1Cl	GPR32 ag 65
Nc1nc(SCc2ccc([N+](=O)[O-])cc2)c2ncn([C@@H]3O[C@H](CO)C(O)[C@H]3O)c2n1 (stereo partly drawn)	none (no result: B2AR arrestin ag, GALC G270D act, GPR32 ag)
CC(=O)N1CCN(Cc2ccc([C@H](C)Nc3nccc(N4C(=O)OC[C@@H]4C(C)C)n3)cc2)CC1	none (no result: B2AR arrestin ag, GALC G270D act, GPR32 ag)
Cc1cc(=O)oc2c(C=O)c(O)ccc12	none (no result: B2AR arrestin ag, GALC G270D act, GPR32 ag)
Cc1ccc(NC(=O)C2CCN(S(=O)(=O)c3cccc4nonc34)CC2)c(Cl)c1	none
C[C@@H]1C[C@@H](O)[C@@]23CO[C@@H](O)[C@@H]2CCC[C@@H]3[C@@]12C[C@@H](c1ccoc1)OC2=O	none (no result: B2AR arrestin ag, GALC G270D act, GPR32 ag)
